High-throughput results from PubChem BioAssay.
Hits are enriched below; roughly 7.6% of the tested compounds scored in any of these assays.
Cy5 interf NS3h: Cy5 fluorescence interference, HCV helicase counter-screen; Cy5-dT15 DNA with NS3h; actives lie on both sides; signal over control mean, under 1 quenches; fluorescence interference ratio at 100 µM; 16,000 tested, 6% active; AID 720488;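 active = compound fluorescence over control fluorescence at most 0.8, a quencher, or at least a set upper limit, an enhancer; inactive = ratio between 0.8 and the set upper limit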
HCV NS3h FP: hepatitis C NS3 helicase inhibition, primary screen; 16,000 tested, 1.6% active; NS3h Cy5-dT15 DNA binding, fluorescence polarization; inhibition, % at 100 µM;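 active = inhibition above the average over every tested compound plus 3 SD, cut at about 40% in these data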
A number is an active result; i = inactive.

SMILES	Cy5 interf NS3h	HCV NS3h FP
CCOc1ccc(CN2CCN(S(C)(=O)=O)CC2)cc1	0.71	i
Cc1cccc(NC(=O)/C=C/c2ccc(Cl)cc2)c1	i	i
Cc1ccc(S(=O)(=O)N(C)Cc2ccccc2)cc1[N+](=O)[O-]	i	i
CCC(=O)Nc1nc(C23CC4CC(CC(C4)C2)C3)c(C)s1	i	i
COc1ccc(C(=O)N/C(=C\c2ccc(-c3cccc([N+](=O)[O-])c3)o2)C(=O)NCCN2CCOCC2)cc1	i	i
CCN(Cc1ccccc1)C(=O)c1cc(C(=O)OC)cc([N+](=O)[O-])c1	0.664	i
O=C1NN(c2ccccc2)C(=O)/C1=C/c1ccc(-c2ccc(F)cc2)o1	i	i
CCN(C(=O)c1cc(OC)c(OC)cc1[N+](=O)[O-])c1ccccc1	i	i
CC(C)(C)NC(=O)c1nn2c(C(F)(F)F)cc(-c3ccccc3)nc2c1Br	0.64	i
COc1ccc2occ(C(=O)c3ccc([N+](=O)[O-])cc3)c2c1	i	i
O=C1CSC(=Nc2ccc(O)cc2)N1	i	i
Cc1ccc2cccc(OC(=O)c3ccc(Br)o3)c2n1	i	i
O=C(Nc1ccc(Cl)c(Cl)c1)Nc1nnc(CSCc2ccccc2F)s1	i	i
COc1ccc(N=C(NOC(C)=O)c2ccc(Cl)cc2)c(OC)c1	0.73	i
COc1cc(C2NC(=S)NC(C)=C2C(=O)Nc2ccc(Cl)cc2)ccc1O (configuration not stated)	i	i
COC(=O)C(CCCC(C(=O)OC)C(=O)OC)C(=O)OC	0.68	i
Cc1c(OCC(=O)c2ccccc2)ccc2c1oc(=O)c1ccccc12	i	i
O=C(c1nn2c(c1Cl)NC(c1cccs1)CC2C(F)(F)F)N1CCOCC1 (configuration not stated)	0.67	i
CCC(C(=O)Nc1cccc(C)c1)c1ccccc1 (configuration not stated)	i	i
Cc1ccc(/C=C/C(=O)Nc2ccc(Cl)cc2Cl)o1	i	i
O=C(CN1C(=O)/C(=C/c2cccc(Br)c2)SC1=S)Nc1cccc(C(=O)O)c1	0.759	i
O=C(Nc1ccc(S(=O)(=O)Nc2ncccn2)cc1)c1cccc(Br)c1	i	i
CCOc1ccc(C2=C/C(=C/c3cccs3)C(=O)O2)cc1	i	43.8
COc1ccc(S(=O)(=O)N(CCc2ccccc2)CC(=O)Nc2ccc(Br)cc2)cc1OC	i	i
O=C(COC(=O)C1CC(O)CN1C(=O)Oc1ccccc1)c1ccc(Cl)cc1 (configuration not stated)	i	i
SMILES	Cy5 interf NS3h	HCV NS3h FP
CC(=O)c1cccc(NC(=O)/C=C/c2ccccc2Cl)c1	i	i
CCCC(=O)Nc1cccc(NC(=O)c2ccc(-c3cccc(Cl)c3C)o2)c1	i	i
Cn1c(=O)c2c(nc(Sc3nc4ccccc4o3)n2C)n(C)c1=O	i	i
O=S(=O)(c1cc(Cl)ccc1Cl)N1CCC(Cc2ccccc2)CC1	i	i
O=C(Nc1ccc2oc(-c3cccnc3)nc2c1)c1ccncc1	i	i
COc1cc(OC)cc(C(=O)Nc2ccc(C)c(C)c2)c1	i	i
Cc1ccc(N2C(=O)NC(=O)/C(=C\c3ccc(O)c(Br)c3)C2=O)cc1	i	i
O=C1NC(=O)N(c2ccccc2)C(=O)/C1=C\c1ccccc1OCc1ccccc1F	i	i
COc1cc(/C=N\N=C2/NC(=O)C(CC(=O)Nc3cccc(Cl)c3Cl)S2)ccc1O (configuration not stated)	i	i
CCc1ccc(OCC(=O)Nc2ccc(-c3nc4ccccc4s3)c(O)c2)cc1	i	i
CCOc1ccc(NC(=O)/C=C/c2ccccc2)cc1	i	i
O=C(/C=C1/Nc2ccccc2NC1=O)Nc1cccc(C(F)(F)F)c1	i	i
N/C(=N/OC(=O)c1ccc(Cl)cc1Cl)c1cccnc1	i	i
O=[N+]([O-])c1ccc(N2CCOCC2)cc1NCCc1ccccc1	0.667	i
CCCOc1cccc(C(=O)Nc2ccc(C)cc2[N+](=O)[O-])c1	i	i
O=C(CN(c1ccccc1)S(=O)(=O)c1ccccc1[N+](=O)[O-])Nc1cccc(Cl)c1	i	i
O=C(Cc1ccccc1)Nc1ccc(-c2nc3ccccc3s2)c(O)c1	1.23	i
COCCCNC(=O)Cc1ccccc1[N+](=O)[O-]	i	i
O=C1CCCC2=C1C(c1ccc(OCc3ccccc3)cc1)C1=C(CCCC1=O)O2	i	i
O=[N+]([O-])c1cccc2c1NC(c1ccccc1F)C1CC=CC21 (configuration not stated)	i	i
COC(=O)c1nnn(-c2cc3nccnc3cc2F)c1C(=O)OC	0.717	i
O=c1oc(-c2ccccc2Cl)nc2ccc(-c3ccc4nc(-c5ccccc5Cl)oc(=O)c4c3)cc12	0.689	i
Cc1ccc(O)c(NC(=O)c2cnn3c(C(F)(F)F)cc(-c4ccco4)nc23)c1	0.585	i
O=C(c1cccc(C#Cc2ccccc2)c1)N1CCN(C/C=C/c2ccccc2)CC1	i	i
CC(=O)N(C)CP(=O)(O)CCc1ccccc1	i	i
SMILES	Cy5 interf NS3h	HCV NS3h FP
COc1ccc(NC(=S)NC(NC(=O)c2cccc([N+](=O)[O-])c2)C(Cl)(Cl)Cl)cc1 (configuration not stated)	i	i
COC(=O)c1ccccc1NC(=O)c1cnn2c(C(F)(F)F)cc(-c3ccc(OC)c(OC)c3)nc12	0.682	i
COc1ccc(CNS(=O)(=O)c2ccc(C)cc2)cc1	i	i
CCOc1ccc(-c2nnc(NC(=O)Nc3ccccc3)s2)cc1	0.738	i
CN(C)c1cccc(NC(=O)Cc2cccc3ccccc23)c1	i	i
COC(=O)c1cccc(-c2ccc(/C=C3/C(=O)NN(c4cccc(Cl)c4)C3=O)o2)c1	0.77	i
COc1cccc(N2C(=O)C(=O)C(=C(O)c3ccccc3)C2c2ccccc2Cl)c1 (configuration not stated)	0.73	i
O=C(/C=C/c1ccc(S(=O)(=O)Nc2ccccc2)cc1)C1C(=O)c2ccccc2C1=O	0.47	i
COc1ccc(-c2cc(C(F)(F)F)n3nc(C(=O)NCCCn4ccnc4)c(Cl)c3n2)cc1	0.68	i
CCN(CC)C(=O)CN(c1cc(Cl)ccc1OC)S(=O)(=O)c1ccc(C)c([N+](=O)[O-])c1	i	i
C=C(C)C(=O)Oc1ccc(N2C(=O)CCC2=O)cc1	i	i
COc1ccc(CNc2ncn[nH]2)cc1	i	i
O=C(Nc1ccccc1C(F)(F)F)c1cnn2c(C(F)(F)F)cc(-c3ccccc3)nc12	i	i
COc1ccc([N+](=O)[O-])cc1-c1ccc(/C=C2\C(=O)NC(=O)N(c3ccc(Cl)cc3)C2=O)o1	i	i
COc1ccc(N)cc1-n1c(C)ccc1C	0.4	i
Cc1cc(Cl)ccc1OCC(O)CN1CCCC1 (configuration not stated)	i	i
O=C1/C(=C\c2ccc3c(c2)OCO3)SC(=S)N1c1cccc(C(F)(F)F)c1	i	i
CN(C)/C(=N\OC(=O)c1ccc([N+](=O)[O-])cc1)c1nonc1N	0.67	i
COc1ccc(/C=C/C(=O)c2ccc(Cl)cc2)c(OC)c1	i	i
COc1ccc(N2C(=O)c3ccc(OCCOc4ccc5c(c4)C(=O)N(c4ccc(OC)cc4)C5=O)cc3C2=O)cc1	0.64	i
